For experiment [1], the target named is DNA repair nuclease/redox regulator APEX1 (Homo sapiens) (UniProt P27695). Briefly: qHTS Validation Assay for Inhibitors of the Human Apurinic/apyrimidinic Endonuclease 1 (APE1) (AID 1705; also: potency is read from the fitted curve at half-maximal effect). In outline: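 Read-out: TAMRA fluorescence (525 nm ex, 598 nm em) from cleavage of a quenched THF abasic-site duplex, 50 nM final; activity taken as intensity change between third and first of three reads 60 s apart.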

Experiment [2] is described as follows: Counterscreen for APE1 Inhibitors: Fluorescent Dye Displacement Validation Assay (AID 1707). In outline: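 Assay buffer: Tris-HCl pH7.5 with 50mM NaCl, 2 mM MgCl2, 0.01% Tween-20. Dye 250 nM, duplex 50 nM final. Readout: decrease in ThO endpoint fluorescence, 480 nm excitation, 540 nm emission.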
Experiment [3] addresses Endonuclease 4 (Escherichia coli (strain K12)) (UniProt P0A6C1). Briefly: Counterscreen for APE1 Inhibitors: qHTS Validation Assay for Inhibitors of Endonuclease IV (AID 1708). In outline:
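Concentration-response counterscreen run identically to the APE1 assay: 15 min room-temperature preincubation of 2 nM enzyme with compound, reaction started with 50 nM quenched abasic DNA, progress taken from kinetic fluorescence.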

The nature of experiment [4]: qHTS for differential inhibitors of proliferation of Plasmodium falciparum line 7G8 (AID 1815).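 Also: parasite growth measured after three days of incubation.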 Also: potency is read from the fitted curve at half-maximal effect.
The nature of experiment [5]: qHTS for differential inhibitors of proliferation of Plasmodium falciparum line GB4 (AID 1816).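 Also: parasite growth measured after 72 h incubation.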 Also: potency is read from the fitted curve at half-maximal effect. Particulars: Potency: Plasmodium falciparum GB4 proliferation inhibition.
The nature of experiment [6]: qHTS for differential inhibitors of proliferation of Plasmodium falciparum line 3D7 (AID 1876). Also: potency is read from the fitted curve at half-maximal effect.
The nature of experiment [7]: qHTS for differential inhibitors of proliferation of Plasmodium falciparum line D10 (AID 1877).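 Also: parasites grown with compound for 72 h before DNA staining.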 Also: potency is read from the fitted curve at half-maximal effect.
Experiment [8] can be described thus: qHTS for differential inhibitors of proliferation of Plasmodium falciparum line Dd2 (AID 1882). Also: nearly all actives have a fitted effect of over 65% in size. Also: potency is read from the fitted curve at half-maximal effect. The conditions noted are these: Potency: Plasmodium falciparum Dd2 proliferation inhibition. The method, boiled down: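 Dd2-infected erythrocytes (0.3% parasitemia, 2.5% hematocrit final) incubated with compound 72 h at 37 C, 5% CO2; lysed with saponin/Triton buffer containing SYBR Green I, incubated overnight in the dark, then read by fluorescence (485/535 nm). Normalized to 0.29 uM artemisinin and DMSO.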

A short description of experiment [9]: qHTS for differential inhibitors of proliferation of Plasmodium falciparum line W2 (AID 1883).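 Also: parasites grown with compound for 72 h before lysis and staining.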 Also: potency is read from the fitted curve at half-maximal effect. The conditions noted are these: Potency: Plasmodium falciparum W2 proliferation inhibition.
A short description of experiment [10]: qHTS for differential inhibitors of proliferation of Plasmodium falciparum line HB3 (AID 1886).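 Also: parasites grown with compound for 72 h before SYBR Green readout.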 Also: potency is read from the fitted curve at half-maximal effect. Particulars: Potency: Plasmodium falciparum HB3 proliferation inhibition.

Results filed as inconclusive are left out. Calls of active or inactive are those of the source. Calls follow the shape of the dose curve; as a rule, active = well fitted curve in the direction sought with a large enough effect; inconclusive = small, poorly fitted or top-dose-only effect, or another doubt; inactive = no such curve, though single readings can be large; an effect the other way counts as inactive or inconclusive.

Chain of DNA repair nuclease/redox regulator APEX1 (Homo sapiens) (P27695 whole entry, looked up): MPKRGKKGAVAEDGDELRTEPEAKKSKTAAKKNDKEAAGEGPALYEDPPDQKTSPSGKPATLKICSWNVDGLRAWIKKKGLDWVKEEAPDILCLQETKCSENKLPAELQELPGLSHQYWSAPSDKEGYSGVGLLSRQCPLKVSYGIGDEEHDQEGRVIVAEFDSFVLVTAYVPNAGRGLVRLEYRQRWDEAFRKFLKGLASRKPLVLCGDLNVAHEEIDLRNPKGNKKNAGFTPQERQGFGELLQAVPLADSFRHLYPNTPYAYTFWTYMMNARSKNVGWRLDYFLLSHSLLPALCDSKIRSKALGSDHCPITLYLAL

Consider `N[C@@H](Cc1c[nH]c2ccc(O)cc12)C(=O)O`, for which the Potency entry in experiment [1], in [2], in experiment [3], in experiment [4], in experiment [5] and in [6] was “inactive” in each case. Further, the Potency entry in experiment [7], in [8], in experiment [9] and in experiment [10] was “inactive” in each case.
On to `O=c1c(-c2ccc(O)cc2)coc2cc(O)cc(O)c12`, for which the Potency entry in [1], in experiment [2], in experiment [3], in experiment [7], in experiment [8] and in experiment [10] was “inactive” throughout.
For `CS(=O)(=O)Nc1ccc([N+](=O)[O-])cc1Oc1ccccc1`, the Potency in experiment [1] is 39.8 µM (active). In addition, the Potency entry in [2], in experiment [3], in experiment [4], in [6], in experiment [7] and in [8] was “inactive” each time. In addition, the Potency entry in experiment [10] was “inactive”.
For `CN1CCC(=C2c3ccccc3C=Cc3ccccc32)CC1`, the Potency result in experiment [1], in experiment [2] and in [3] was “inactive” in each case. The Potency was 5.01 µM (active) in [4]; 8.91 µM (active) in experiment [5]; 11.2 µM (active) in experiment [6]; 12.6 µM (active) in experiment [7]; 5.01 µM (active) in experiment [8]; 2.82 µM (active) in [9]. In addition, the Potency in experiment [10] was 11.2 µM (active).
As to `CC(C)C(=O)Nc1ccc([N+](=O)[O-])c(C(F)(F)F)c1`, the Potency result in [1], in experiment [2] and in [8] was “inactive” throughout.
Consider `Nc1nc2c(ncn2COC(CO)CO)c(=O)[nH]1`, for which the Potency result in [1], in experiment [2], in experiment [4], in [5], in experiment [6] and in experiment [7] was “inactive” each time. Also, the Potency result in experiment [8], in experiment [9] and in experiment [10] was “inactive” throughout.
For `Fc1ccc([C@@H]2CCNC[C@H]2COc2ccc3c(c2)OCO3)cc1`, the Potency entry in [1] and in experiment [3] was “inactive” throughout. The Potency in [4] was 5.62 µM (active); in experiment [5], 5.01 µM (active); in experiment [6] it was 7.08 µM (active); in experiment [7], 12.6 µM (active); in [8], 11.2 µM (active); in experiment [9], 3.55 µM (active). Besides, in experiment [10], the Potency is 7.08 µM (active).
With `CN1C2CCC1CC(OC(=O)C(CO)c1ccccc1)C2` (stereo unspecified), the Potency entry in experiment [1], in [2], in [6], in experiment [7] and in experiment [10] was “inactive” in each case.
As for `NCCc1cnc[nH]1`, the Potency result in experiment [1], in experiment [3], in experiment [4], in experiment [5], in experiment [6] and in experiment [7] was “inactive” throughout. The Potency result in [8], in experiment [9] and in experiment [10] was “inactive” throughout.
`CCCCc1oc2ccccc2c1C(=O)c1cc(I)c(OCCN(CC)CC)c(I)c1`: the Potency result in experiment [1] and in experiment [2] was “inactive” in each case. For the same compound, the Potency in [4] was 2.82 µM (active); in experiment [5], 2.51 µM (active); in experiment [6], 2.82 µM (active); in [7], 7.08 µM (active); in experiment [8] it was 6.31 µM (active); in experiment [9] it was 2.24 µM (active). For the same compound, the Potency in experiment [10] was 3.98 µM (active).
As for `Clc1ccc2c(c1)C(N1CCNCC1)=Nc1ccccc1O2`, the Potency entry in experiment [1] and in experiment [2] was “inactive” each time. The Potency in experiment [4] is 7.08 µM (active); in experiment [5], 5.62 µM (active); in [8] it was 11.2 µM (active); in [9], 5.62 µM (active); in experiment [10], 11.2 µM (active).
In the case of `NCCS(=O)(=O)O`, the Potency entry in [1], in [3], in [4], in experiment [5], in experiment [6] and in experiment [7] was “inactive” in each case. Further, the Potency entry in experiment [8], in experiment [9] and in [10] was “inactive” each time.
With `Clc1ccc(C(c2ccccc2Cl)C(Cl)Cl)cc1` (stereo unspecified), the Potency entry in experiment [1], in experiment [3], in experiment [4], in experiment [5], in experiment [6] and in experiment [7] was “inactive” in each case. For the same compound, the Potency entry in experiment [8] and in experiment [10] was “inactive” in each case.
`CCCNCC(O)COc1ccccc1C(=O)CCc1ccccc1` (stereo unspecified): the Potency entry in experiment [1] and in experiment [2] was “inactive” each time. In addition, the Potency is 0.355 µM (active) in experiment [5]; 0.891 µM (active) in [6]; 2.24 µM (active) in experiment [7]; 1 µM (active) in experiment [8]; 0.316 µM (active) in [9]; 1 µM (active) in [10].
Take `CN(C)c1nc(N(C)C)nc(N(C)C)n1`: the Potency result in experiment [1], in [3], in experiment [4], in [5], in [6] and in experiment [7] was “inactive” each time. Moreover, the Potency entry in [8], in [9] and in experiment [10] was “inactive” in each case.
On to `Clc1ccccc1C(c1ccccc1)(c1ccccc1)n1ccnc1`, for which the Potency result in experiment [1] and in [2] was “inactive” throughout. For the same compound, the Potency in experiment [4] is 0.251 µM (active); in [5], 0.316 µM (active); in [6] it was 0.447 µM (active); in experiment [7], 0.631 µM (active); in experiment [8], 1.78 µM (active); in experiment [9] it was 0.355 µM (active). Also, the Potency in experiment [10] was 0.316 µM (active).
As for `COc1ccc2[nH]cc(CCNC(C)=O)c2c1`, the Potency entry in experiment [1], in experiment [3], in [4], in experiment [5], in experiment [6] and in [7] was “inactive” throughout. Also, the Potency result in experiment [8], in experiment [9] and in [10] was “inactive” each time.
Take `NC(=O)NO`: the Potency entry in [1], in [3], in [4], in experiment [5], in experiment [6] and in [7] was “inactive” throughout. Moreover, the Potency entry in experiment [8], in experiment [9] and in experiment [10] was “inactive” in each case.

Values taken from PubChem BioAssay (NCATS).
